PI5P4K alpha inh = qHTS for Inhibitors of phosphatidylinositol 5-phosphate 4-kinase (PI5P4K); Phosphatidylinositol 5-phosphate 4-kinase type-2 alpha (Homo sapiens), P48426; PI5P4Kalpha enzyme, ADP-Glo luminescence, 60 min; stronger effect = lower value; max response, %; 1.2% of 330,000 active; active = max response of -50% or lower; inconclusive = between -30% and -50%; inactive = -30% or higher; also: value at the top dose of about 77 µM
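Single end-point luminescence (ADP-Glo) quantified ADP from PI5P4Kalpha turnover; ATP 5 microM final, 1 h at RT, 0.1% CHAPS and 0.28 mM EGTA in HEPES pH 7.4.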
GoLoco inh red = qHTS Assay for Inhibitors of RGS12 GoLoco Motif Activity (Red Fluorophore) | AID 880, 2007 | Guanine nucleotide-binding protein G(i) subunit alpha-1 (Homo sapiens), P63096 | Potency, µM (titrated, usually from 61.6 µM), for the others: top-dose activity, negative = inhibition, actives largely listed as inhibitors | Gai1:RGS12 GoLoco peptide FP, rhodamine, 10 min | 0.44% of 230,000 active; active = well fitted inhibition curve with a large enough effect, not every such curve was filed as active; inactive = no such curve, though single readings can be large or run the other way; also: potency is read from the fitted curve at half-maximal effect; nearly all actives have a fitted effect of over 30% in size
Target sequence (P63096 whole entry, looked up): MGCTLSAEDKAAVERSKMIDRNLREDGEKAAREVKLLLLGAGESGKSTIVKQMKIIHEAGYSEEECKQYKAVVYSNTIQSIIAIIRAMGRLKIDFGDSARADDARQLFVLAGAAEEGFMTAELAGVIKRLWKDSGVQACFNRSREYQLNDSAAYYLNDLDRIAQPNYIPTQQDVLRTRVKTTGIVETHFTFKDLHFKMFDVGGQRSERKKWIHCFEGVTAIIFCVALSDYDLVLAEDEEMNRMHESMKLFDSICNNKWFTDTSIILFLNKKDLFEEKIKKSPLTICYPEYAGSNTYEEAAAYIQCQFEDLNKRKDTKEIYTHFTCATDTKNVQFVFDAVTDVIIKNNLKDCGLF
PGK inhibitor = qHTS Assay to Find Inhibitors of Phosphoglycerate Kinase; Phosphoglycerate kinase, glycosomal (Trypanosoma brucei brucei), P07378; PGK/GAPDH coupled, Kinase-Glo luminescence, 60 min; Potency, µM (top dose mostly 57.5 µM), without a hit: at the top dose activity change, negative = inhibition, hits mostly inhibitors; 0.043% of 380,000 active; AID 602233, 2012; also: potency is read from the fitted curve at half-maximal effect; nearly all actives have a fitted effect of over 60% in size
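Recombinant glycosomal PGK reaction used 1,3-bisphosphoglycerate generated in-well by GAPDH (100nM final) in 100mM TEA pH 7.6, 5mM MgCl2, 0.01% Tween-20. After 60 minutes at room temperature, ATP was read by Kinase-Glo Plus luminescence end-point.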
PI4K2A block = qHTS for small molecular inhibitors of PI4K2A. Phosphatidylinositol 4-kinase type 2-alpha (Homo sapiens), Q9BTU6. purified PI4K2A, ADP-Glo luminescence, 1 h; stronger effect = lower value. activity change, negative = inhibition, % at 76.9 µM. 0.13% of 420,000 active. AID 1346378, 2018; in the data active = activity change below about -50%; inconclusive = mostly about -30% to -49%;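 also: -100% = wells without enzyme as full effect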
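Compounds are screened against recombinant PI4K2A using PI as substrate and ATP, the latter dispensed at 300 microM. Reactions run one hour at ambient temperature before ADP-Glo detection; full inhibition defined by wells lacking enzyme.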
GCN5L2 inh = qHTS Assay for Inhibitors of GCN5L2; Potency, µM (series often up to 58.9 µM), for inactives: at the highest dose activity change, negative = inhibition, actives largely listed as inhibitors; GCN5L2 HAT assay, ThioGlo1 CoA-SH fluorescence; AID 504327, 2011; 0.21% of 390,000 active; Histone acetyltransferase KAT2A (Homo sapiens), Q92830; also: potency is read from the fitted curve at half-maximal effect
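Enzyme at 20nM final was mixed with library compounds for 15 min at room temperature. Peptide H3(1-25) at 75uM, acetyl-CoA at 70uM and ThioGlo1 at 50uM were then added. Plates were read immediately and after 20 min (Ex340nm/Em540nm).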
Pin1 inhibitor = qHTS Assay to Find Inhibitors of Pin1; Pin1 FP peptide displacement, HiFluor488, 10 min; Potency, µM (series often up to 115 µM), inactives show at the highest dose activity, negative = inhibition, most hits filed as inhibitors; 0.009% of 390,000 active; AID 504891, 2011; active = well fitted inhibition curve with a large enough effect in the polarisation, with a control signal flat, not every such curve was filed as active; inconclusive = small, poorly fitted or top-dose-only effect, or effect the other way, or a change in a side signal; inactive = no such curve, though single readings can be large or run the other way; the % refers to the polarisation; also: potency is read from the fitted curve at half-maximal effect
Target sequence (Q13526 whole entry, looked up): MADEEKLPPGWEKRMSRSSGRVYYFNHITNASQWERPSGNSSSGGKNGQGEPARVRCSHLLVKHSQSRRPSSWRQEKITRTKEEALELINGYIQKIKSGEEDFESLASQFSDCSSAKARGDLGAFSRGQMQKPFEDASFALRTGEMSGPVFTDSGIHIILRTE
Active calls of the source: *; i = inactive; ? = inconclusive; · = not tested or not shown; ! = not active in a repeat; [ ] = remark or other dose. A selection: hits, their analogues and other compounds. The true share with any hit is near 1.2%. Unless noted, calls follow the shape of the dose curve; as a rule, active = well fitted curve in the direction sought with a large enough effect; inconclusive = small, poorly fitted or top-dose-only effect, or another doubt; inactive = no such curve, though single readings can be large; an effect the other way counts as inactive or inconclusive. Unless noted, % is scaled to controls: 0 for no effect and ±100 for the full control effect.

SMILES	PI5P4K alpha inh	GoLoco inh red	PGK inhibitor	PI4K2A block	GCN5L2 inh	Pin1 inhibitor
CC1=c2c(oc3cc(O)c(Nc4c(C)cc(O)cc4O)c(C)c23)=CC(=O)C1=Nc1c(C)cc(O)cc1O	·	3.2µM*	·	·	·	·
CC(C)[C@H](NC(=O)OCc1ccccc1)C(=O)NC(C=O)Cc1ccccc1 (stereo partly specified)	0	·	-1%	5	0%	-6%
CCOC(=O)C(CS)NCCN[C@@H](CS)C(=O)OCC (stereo partly specified)	·	·	·	·	20µM*	·
CCN(CCCc1ccccc1)CCCc1ccccc1	6	28µM*!	2%	0	-5%	?
C/C(=N\NC(=O)c1cc2ccccc2cc1O)c1ccccn1	-54*	·	-1%	0	-13%	?
COC(=O)C1=C(C)N(CCCC(=O)O)C(=O)NC1c1cccs1 (stereo unspecified)	-73*	0%	i	2	-1%	3%
O=C(O/N=C1/CCCc2occc21)c1ccc(F)cc1	-58*	-16%	-14%	-28	-5%	-3%
O=Nc1c(-c2c(O)[nH]c3cc(Br)ccc23)[nH]c2ccccc12	-75*	138%	-6%	-17	-11%	11%
O=C(NCCc1ccccn1)c1n[nH]c(=O)c2ccccc12	-15	7%	-3%	-7	-9%	-1%
CCCc1nn2c(=O)cc(CSCC(=O)Nc3ccc(OC)cc3)nc2s1	-2	·	i	-3	1%	-8%
COCc1[nH]c(=S)c(C#N)cc1C(=O)OC	-62*	-26%	24%	-5	-19%	?
Cc1ccc(NC(=O)c2ccc3ccccc3n2)cc1S(=O)(=O)N(C)C	-4	6%	2%	1	-7%	1%
Cc1cc(=O)[nH]c(SCc2nc3ccc([N+](=O)[O-])cc3[nH]2)n1	-6	4%	0%	-8	0%	1%
COc1ccc(OCCC(=O)N2CCOCC2)cc1	3	8%	0%	3	-8%	-2%
CN(C)[C@H]1C(=O)C(C(=O)NCN2CCCC2)=C(O)[C@]2(O)C(=O)C3=C(O)c4c(O)cccc4[C@](C)(O)[C@H]3C[C@H]12	·	-4%[14.2 µM]	·	·	1.8µM*	·
COC(=O)C1(C(=O)OC)C/C=C\C/C=C\c2ccccc2C1C[N+](=O)[O-] (stereo unspecified)	·	1%	·	·	·	·
CN1C(=O)[C@H]2[C@@H](/C=C/c3ccccc3)N3C(=O)CN(Cc4ccccn4)C(=O)[C@@]3(Cc3ccccc3)[C@H]2C1=O	-4	·	-4%	0	-3%	-11%
Cc1c(C#N)c(N)nc2c3c(sc12)NC(=O)CC3c1ccc(Cl)cc1 (stereo unspecified)	-13	111%	-3%	-1	2%	-4%
OC(c1ccc(Cl)c(F)c1)c1ncc(-c2ccc(Cl)cc2)[nH]1 (stereo unspecified)	15	·	·	0	·	·
Cc1[nH]n(-c2ccccc2)c(=S)c1C=NCCCN=Cc1c(C)[nH]n(-c2ccccc2)c1=S	-76*	-37%	1%	1	18µM*	-10%
CCOC1=C/C(=C/c2c(N)n3nc(CC(=O)N4CCCCC4)sc3nc2=O)C=CC1=O	-66*	·	6%	4	-5%	85%
O=CC(O)C1OC(=O)C(O)C1O (stereo unspecified)	?	·	6.3µM*	-6	·	?
CCOC(=O)Cn1cnc2c(cnn2-c2ccc(C)c(C)c2)c1=O	·	·	i	-3	3%	8%
